Assay results: PubChem BioAssay
The source made the active and inactive calls.

Assay: growth modulation of vineyard yeast isolate – strain RM11-1a, OD600, basal, 24 h, primary screen (AID 1177);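 further: cultures grown under basal conditions with no added stressor; test concentration not given here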
Conditions: S. cerevisiae RM11-1a growth, OD600, 24 h; higher = more signal, called active from +8 up or from −8 down

z-score, inactive:
COC(=O)Cn1c(C(=O)N2CCCC2)cc2c1C[C@H]1CN(C(=O)c3ccccc3)[C@@](Cc3ccccc3)(C(=O)OC)[C@@H]21 0.965, O=C1C[C@@](C(=O)NCCN2CCOCC2)(c2ccc([N+](=O)[O-])cc2)[C@@H](c2ccc(CO)cc2)N1C1CCCCC1 -0.206, CC(=O)NCCCC[C@@H]1NC(=O)[C@H]2C[C@@H](C(=O)NCCCCCCN(C)C)[C@@H](c3cccc(OCCO)c3)N2C1=O -0.0243, CC(C)(C)OC(=O)CC[C@]1(C(=O)N2CCCCC2)N=C(c2ccc(OCCCO)cc2)O[C@H]1c1ccccc1 -0.374, CC(=O)NCCCC[C@@H]1NC(=O)[C@H]2C[C@@H](C(=O)NCCCCCCN(C)C)[C@@H](c3ccc(O)cc3)N2C1=O -0.0236, O=C1C2C=CC(C(O)Cc3ccccc3)N(Nc3ccc([N+](=O)[O-])cc3)C2C(=O)N1c1ccccc1 (stereo not given) -0.518, C=C(COC)C(=O)CC[C@H](OC(=O)c1ccccc1-c1ccccc1C(=O)O)c1cccc(OCCO)c1 -5.09, C=CC[C@@]1(C(=O)NCC(O)CO)N=C(c2ccc(OCCCO)cc2)O[C@@H]1c1ccccc1CN=[N+]=[N-] (stereo not given in full) -0.0334, O=C(CS)NCCCCCCNC(=O)[C@@H]1C[C@@H]2C(=O)N[C@@H](Cc3ccccc3)C(=O)N2[C@@H]1c1ccc(O)cc1 0.809, C=CC[C@]1(C(=O)N2CCCCC2)N=C(c2ccc(OCCCO)cc2)O[C@H]1c1ccccc1N=[N+]=[N-] 1.55, COC(=O)[C@@]1(Cc2ccc(OC)cc2)[C@H]2c3cc(C(=O)N(C)C)n(Cc4ccc(C)c(F)c4F)c3C[C@H]2CN1C(=O)c1ccccc1 2.26, [N-]=[N+]=NCc1ccccc1C[C@]1(C(=O)N2CCCCC2)N=C(c2ccc(OCCCO)cc2)O[C@H]1c1ccccc1CN=[N+]=[N-] 0.736, CC(C)[Si](OCC[C@H]1O[C@]2(C(=O)N(Cc3ccccc3)c3ccccc32)[C@@H](C)[C@@H]1[Si](C)(C)O)(C(C)C)C(C)C 1.11, C=CCC(OC(C)=O)[C@@H]1[C@@H](N(Cc2ccc(-c3cccc(C(F)(F)F)c3)o2)C(=O)Cc2ccc(F)cc2)c2cc(OCCCO)ccc2N1C(=O)c1ccc(-c2ccccc2)cc1 (stereo not given in full) -0.12, C=C[C@H](OC)[C@@H](OC(=O)Nc1ccc(SC)cc1)c1ccc(O)c(F)c1 -0.703, O=C1O[C@H](c2ccccc2)[C@H](c2ccccc2)N2[C@H]1[C@@H](C(=O)NC[C@H](O)c1ccccc1)[C@]1(C(=O)Nc3ccc(C#CC4(O)CCCCCC4)cc31)[C@H]2c1ccc(OCCO)cc1 1.68, CC(C)C[C@@H]1NC(=O)[C@H](CC(C)C)NC(=O)[C@@]23C(=O)N[C@@H](Cc4ccccc4)C2[C@H](C)[C@@]2(C)O[C@H]2C3/C=C/CC/C=C/CNC1=O (stereo not given in full) 0.569, O=C1NC(=O)C2C1C=CC(C(O)C=Cc1ccc([N+](=O)[O-])cc1)N2Nc1ccccn1 (stereo not given) 0.086, NC(=O)NCC#Cc1ccc2c(c1)[C@]1(C(=O)N2)[C@H](C(N)=O)[C@H]2C(=O)O[C@H](c3ccccc3)[C@H](c3ccccc3)N2[C@@H]1c1ccccc1OCCO 0.785, CCOC(=O)C[C@H]1[C@H](OC(=O)c2cc3ccccc3oc2=O)[C@@H](NC(=O)C2CCCCC2)c2cc(OCCCO)ccc2N1C(=O)c1ccc2ccccc2n1 1.58, COc1cc2c(cc1OC)CN(C(=O)[C@H]1[C@@H]3C(=O)O[C@@H](c4ccccc4)[C@@H](c4ccccc4)N3[C@@H](c3ccc(O)cc3)[C@]13C(=O)Nc1ccc(C#CC4(O)CCCCCC4)cc13)CC2 0.087, O=C1OCCC/C=C\[C@H]2OC34C=CCN(CCN5CCOCC5)C(=O)[C@H]3N(CCCCCO)C(=O)[C@@H]4C12 (stereo not given in full) -0.634, C[N+](C)(C)CCCCNC(=O)[C@H]1C[C@H]2C(=O)NCC(=O)N2[C@H]1c1cccc(OCCO)c1 0.105, O=C1C[C@@](C(=O)NC2CC2)(c2ccc([N+](=O)[O-])cc2)[C@@H](c2ccc(CO)cc2I)N1CC12CC3CC(CC(C3)C1)C2 2.54, C=C(CCCC)/C(=C/C[C@@H](OC(=O)c1ccncc1)c1cccc(OCCO)c1)c1cc(C(=O)OC)ccc1OC 0.0731
